Test [1] deals with Glutathione peroxidase 1 (Homo sapiens) (UniProt P07203). Kind of test: Primary qHTS Assay for Inhibitors of Recombinant Selenoprotein Glutathione Peroxidase 1 (GPX1) (AID 1845191). For activity, negative = inhibition: % is set by controls: 0 for no effect and ±100 for the full control effect. Note: nearly all actives have a fitted effect of over 65% in size. In a few lines: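 GR-coupled assay: compounds preincubated 30 min at room temperature with GPX1, then reaction started with CHP; final 10 nM GPX1, 1 mM GSH, 0.5 mM CHP, 0.5 mM NADPH, 100 nM GR, 0.01% BSA, pH 7.5 Tris buffer. NADPH fluorescence (340/450 nm) read at 0 and 15 min.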
Background: qHTS replaces the single test concentration by a dilution series.

In test [2] the target is Phospholipid hydroperoxide glutathione peroxidase GPX4 (Homo sapiens) (UniProt P36969). Kind of test: Primary qHTS Assay for Inhibitors of Recombinant Selenoprotein Glutathione Peroxidase 4 (GPX4) (AID 1845192). For activity change, negative = inhibition: series mostly up to about 50 µM; % is set by controls: 0 for no effect and ±100 for the full control effect. Note: nearly all actives have a fitted effect of over 65% in size. In a few lines: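 GR-coupled assay: recombinant GPX4 preincubated 30 min with compound at room temperature; final 200 nM GPX4, 1 mM GSH, 0.5 mM cumene hydroperoxide, 0.5 mM NADPH, 100 nM GR, 0.01% BSA, pH 7.5 Tris. NADPH fluorescence (340/450 nm) read at 0 and 15 min.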

Test [3] addresses Luciferin 4-monooxygenase (Photinus pyralis) (UniProt P08659). Kind of test: Primary firefly luciferase (FLuc) qHTS assay for identification of artifact compounds. (AID 1845220).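 For activity change, negative = inhibition: series mostly up to about 54 µM; plate controls were DMSO vehicle for no effect and no enzyme for full effect.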 Note: nearly all actives have a fitted effect of over 60% in size. An outline of the steps:
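Titrated compounds were incubated 15 min at RT, protected from light, with luciferin and ATP at 10 uM; reaction started with 10 nM FLuc, luminescence imaged at 5 min, and concentration-response fitted by Hill equation.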

Test [4] is described as follows: Primary fluorescence-based thiol-reactive (MSTI) qHTS assay for identification of artifact compounds. (AID 1845221).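 For activity change, negative = thiol reactive: series mostly up to about 54 µM; thiol-reactive compounds lower the probe fluorescence signal.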 Note: nearly all actives have a fitted effect of over 65% in size. Note: potency is the fitted concentration of half-maximal effect. In a few lines: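 MSTI probe at 4 uM final in 2% DMSO/PBS pH 7.4; compounds, 1 h at room temperature in dark. Fluorescence Ex/Em 525/598 nm, normalised to Acetyl-MSTI and MSTI, fitted to 4-parameter Hill.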
Test [5] can be described thus: Primary redox qHTS assay for identification of artifact compounds. (AID 1845223).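 Note: 0% = DMSO and 100% = reference compound.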 In a few lines: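 Amplex Red (25 uM) and HRP (250 mU/mL) in HBSS, with compounds for 15 min, then 250 uM DTT for 30 min, room temperature, dark. Fluorescence 525/598 nm read; normalized to DMSO and 10 uM DA3003; Hill fit.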
Test [6] has as its system Nanoluciferase (engineered Oplophorus gracilirostris luciferase). Kind of test: Primary Nanoluciferase (NLuc) qHTS assay for identification of artifact compounds. (AID 1845222).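 Note: NLuc secreted into diluted conditioned medium of S16 cells; series mostly up to about 54 µM; 0% = DMSO and -100% = no enzyme.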 In a few lines: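 qHTS format, against NLuc in S16 cell-conditioned medium. Nano-Glo substrate 1:100 was added after 15 min at room temperature. Luminescence was taken after a further 5 min.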

SMILES strings stand for the structures. Values without a mark were called inactive. Records with an inconclusive call do not appear. The source made the active and inactive calls. Calls come from the whole dose curve; as a rule, active = well fitted curve in the direction sought with a large enough effect; inconclusive = small, poorly fitted or top-dose-only effect, or another doubt; inactive = no such curve, though single readings can be large; an effect the other way counts as inactive or inconclusive.

Glutathione peroxidase 1 (Homo sapiens), sequence (P07203 whole entry, looked up): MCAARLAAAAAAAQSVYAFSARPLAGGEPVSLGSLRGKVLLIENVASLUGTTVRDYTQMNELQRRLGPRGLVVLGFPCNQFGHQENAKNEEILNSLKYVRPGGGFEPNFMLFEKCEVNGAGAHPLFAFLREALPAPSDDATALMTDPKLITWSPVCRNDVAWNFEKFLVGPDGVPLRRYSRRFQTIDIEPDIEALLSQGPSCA
Phospholipid hydroperoxide glutathione peroxidase GPX4 (Homo sapiens), sequence (P36969 whole entry, looked up): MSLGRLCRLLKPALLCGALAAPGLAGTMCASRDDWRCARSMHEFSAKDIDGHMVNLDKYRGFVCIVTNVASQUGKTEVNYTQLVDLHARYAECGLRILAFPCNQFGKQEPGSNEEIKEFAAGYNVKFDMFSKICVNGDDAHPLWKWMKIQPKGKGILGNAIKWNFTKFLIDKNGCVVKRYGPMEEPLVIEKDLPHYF

Regarding `CC#CC(=O)N1CCC[C@H]1c1nc(-c2ccc(C(=O)Nc3ccccn3)cc2)c2c(N)nccn12`, the Potency entry in test [1], in test [2], in test [3], in test [4] and in test [5] was “inactive” throughout.
For the compound `COc1ccc(-c2nc(-c3ccc(-c4cccc(Cl)c4)o3)[nH]c2-c2ccc(OC)cc2)cc1`, the Potency result in test [1], in test [2], in test [3], in test [6] and in test [5] was “inactive” each time. Besides, the Potency in test [4] is 4.23 µM (active).
Regarding `C[C@@H]1O[C@@H](O[C@H]2[C@H](O[C@H]3[C@H](O[C@H]4CC[C@@]5(C)C(CC[C@]6(C)C5CC=C5[C@@H]7CC(C)(C)CC[C@]7(C(=O)O[C@@H]7O[C@H](CO)[C@@H](O[C@@H]8O[C@@H](C)[C@H](O)[C@@H](O)[C@H]8O)[C@H](O)[C@H]7O)CC[C@]56C)C4(C)C)OC[C@H](O)[C@@H]3O)O[C@H](CO)[C@@H](O)[C@@H]2O)[C@H](O)[C@H](O)[C@H]1O` (some centres undefined), the outcome in test [1] is “inactive [at 9.52 µM]”; in test [3], “inactive [at 11.6 µM]”. In addition, in test [2], the activity change, negative = inhibition is 0.115% [at 9.73 µM]. In addition, the activity, negative = inhibition in test [6] is 4.91% [at 11.6 µM]. For the same compound, the redox activity (% of DA3003) in test [5] was 19.8% [at 11.5 µM].
For `C[C@@H]1O[C@@H](O[C@H]2[C@H](OC(=O)[C@]34CCC(C)(C)C[C@H]3C3=CCC5[C@@]6(C)C[C@H](O)[C@H](O[C@@H]7O[C@H](CO)[C@@H](O)[C@H](O)[C@H]7O)[C@@](C)(CO)C6[C@H](O)C[C@@]5(C)[C@]3(C)C[C@H]4O)OC[C@H](O)[C@@H]2O)[C@H](O)[C@H](O)[C@H]1O[C@@H]1OC[C@@H](O)[C@H](O[C@H]2OC[C@](O)(CO)[C@H]2O)[C@H]1O` (some centres undefined), in test [1], the outcome is “inactive [at 9.52 µM]”. For the same compound, the values for the activity change, negative = inhibition in test [2] and in test [3] were 1.35% [at 9.73 µM] and 2.14% [at 11.6 µM], respectively. Also, the activity change, negative = thiol reactive in test [4] was 482% [at 11.5 µM]. In addition, the activity, negative = inhibition in test [6] is 4.86% [at 11.6 µM]. Further, the redox activity (% of DA3003) in test [5] was 4.44% [at 11.5 µM].
Regarding `COC(=O)C1=CO[C@@H](O)C2C(CO)=CCC12` (some centres undefined), the Potency entry in test [1], in test [2], in test [3], in test [4], in test [6] and in test [5] was “inactive” throughout.
`CC[C@H]1OC(=O)[C@](C)(F)C(=O)[C@H](C)[C@@H](O[C@@H]2O[C@H](C)C[C@H](N(C)C)[C@H]2O)[C@](C)(OC)C[C@@H](C)C(=O)[C@@H](C)[C@H]2N(CCCCn3cc(-c4cccc(N)c4)nn3)C(=O)O[C@]12C`: the Potency result in test [1], in test [2], in test [3], in test [4], in test [6] and in test [5] was “inactive” in each case.
On to `Cc1ccc(S(=O)(=O)Nc2ccccc2N2CCCCC2)s1`, for which the Potency entry in test [1], in test [2], in test [3], in test [6] and in test [5] was “inactive” in each case.
For `CC/C=C\CC1C(=O)C=CC1(CCCCCCCC(=O)O)OC(C)=O` (centres undefined), the Potency entry in test [1], in test [2], in test [3] and in test [6] was “inactive” each time.
For `COC(=O)C1=CO[C@@H](O[C@@H]2O[C@H](CO)[C@@H](O)[C@H](O)[C@H]2O)[C@@H]2C(COC(C)=O)=C[C@H](O)[C@H]12`, the Potency result in test [1], in test [2], in test [3], in test [4] and in test [5] was “inactive” in each case.
Regarding `C/C=C1\[C@H](O[C@@H]2O[C@H](CO)[C@@H](O)[C@H](O)[C@H]2O)OC=C(C(=O)OC)[C@H]1CC(=O)OC[C@H]1O[C@@H](OCCc2ccc(O)cc2)[C@H](O)[C@@H](O)[C@@H]1O`, the Potency entry in test [1], in test [2], in test [3], in test [6] and in test [5] was “inactive” in each case. Besides, the Potency in test [4] was 2.24 µM (active).
Turning to `COc1ccc(CC2NCCc3c2[nH]c2ccc(C)cc32)cc1OC` (centres undefined), the Potency entry in test [1], in test [2], in test [3], in test [4] and in test [5] was “inactive” throughout.
Consider `C=C(C(=O)O)C1CC2=C(C)CCCC2(C)C[C@@H]1O` (some centres undefined), for which the Potency result in test [1], in test [2], in test [3], in test [4] and in test [5] was “inactive” throughout.
Regarding `C=C1CCC2C(C)(C)C(O)CCC2(C)C1CCC(C)CCOC(C)=O` (centres undefined), the Potency result in test [1], in test [2], in test [3], in test [6] and in test [5] was “inactive” in each case.
For `C[C@@H]1CCN(C(=O)N2CCCC2)C[C@@H]1N(C)c1ncnc2[nH]ccc12`, the Potency entry in test [1], in test [2], in test [3], in test [4], in test [6] and in test [5] was “inactive” in each case.
Regarding `NC(=O)c1csc(C2OC(CO)C(O)C2O)n1` (centres undefined), the Potency entry in test [1], in test [2], in test [3], in test [6] and in test [5] was “inactive” each time.
`O=S(=O)(Nc1ccccn1)c1ccc(N=Cc2c(O)[nH]c3ccc4ncsc4c23)cc1`: the values for the outcome in test [1], in test [2] and in test [3] were “inactive [at 9.52 µM]”, “inactive [at 9.73 µM]” and “inactive [at 11.6 µM]”, respectively. In test [6], the activity, negative = inhibition was -7.47% [at 11.6 µM]. For the same compound, in test [5], the redox activity (% of DA3003) is -4.81% [at 11.5 µM].
For the compound `C[C@@H]1O[C@@H](O[C@@H]2[C@@H](O[C@@H]3O[C@@H](C)[C@H](O[C@@H]4OC[C@H](O)[C@H](O[C@@H]5OC[C@@H](O)[C@H](O)[C@H]5O)[C@H]4O)[C@@H](O[C@@H]4OC[C@](O)(CO)[C@H]4O)[C@H]3O)[C@H](OC(=O)[C@]34CCC(C)(C)C[C@H]3C3=CCC5[C@@]6(C)C[C@H](O)[C@H](O[C@@H]7O[C@H](CO[C@@H]8OC[C@H](O)[C@H](O)[C@H]8O)[C@@H](O)[C@H](O)[C@H]7O)C(C)(C)C6CC[C@@]5(C)[C@]3(C)C[C@H]4O)OC[C@H]2O)[C@H](O)[C@H](O)[C@H]1O` (some centres undefined), the activity, negative = inhibition in test [1] is 1.11% [at 9.52 µM]; in test [6], 1.99% [at 11.6 µM]. The activity change, negative = inhibition in test [2] was -0.822% [at 9.73 µM]; in test [3], 1.22% [at 11.6 µM]. Moreover, in test [4], the activity change, negative = thiol reactive was 203% [at 11.5 µM]. In addition, the redox activity (% of DA3003) in test [5] was 6.31% [at 11.5 µM].
Take `CC[C@H](NC(=O)[C@H](CS(=O)(=O)CC1CC1)N[C@@H](c1ccc(F)cc1)C(F)(F)F)C(=O)C(=O)NC1CC1`: the Potency result in test [1], in test [2], in test [3], in test [4], in test [6] and in test [5] was “inactive” throughout.
Regarding `COc1cc2ncnc(Nc3cccc(Cl)c3F)c2cc1OC(=O)N1CCN(C)C[C@H]1C`, the Potency entry in test [1], in test [2], in test [3], in test [6] and in test [5] was “inactive” in each case.
Turning to `COc1c(/C=C/C(C)(C)O)ccc2c1C(=O)OCc1cc(C)cc(O)c1O2`, the Potency entry in test [1], in test [2], in test [3] and in test [6] was “inactive” in each case.
`CC(C)N(CCCCOCC(=O)NS(C)(=O)=O)c1cnc(-c2ccccc2)c(-c2ccccc2)n1`: the Potency entry in test [1], in test [2], in test [3], in test [4] and in test [5] was “inactive” each time.
In the case of `CC(=O)O[C@@H]1CC(C)=C2[C@H]1[C@H](C)CC[C@H]2/C=C(\C)C(=O)O`, the Potency result in test [1], in test [2], in test [3] and in test [6] was “inactive” throughout.
Consider `O=c1[nH]ccc2cc(OC3CCNCC3)ccc12`, for which the Potency result in test [1], in test [2], in test [3], in test [4] and in test [5] was “inactive” in each case.
Regarding `CC(C)[N+]1(C)C2CCC1CC(OC(=O)C(CO)c1ccccc1)C2` (centres undefined), the Potency result in test [1], in test [2], in test [3], in test [6] and in test [5] was “inactive” each time.
As to `C=C1C(=O)O[C@H]2[C@H]1CC/C(C)=C/CC[C@@]1(C)O[C@@H]21`, the Potency entry in test [1], in test [2], in test [3], in test [4], in test [6] and in test [5] was “inactive” each time.
Take `CC(=O)O[C@H]1C[C@@]2(C)[C@@H](CC[C@H]3[C@@]4(C)C=CC(=O)[C@@H](C)[C@@H]4[C@H](O)C(=O)[C@@]32C)/C1=C(/CCC=C(C)C)C(=O)O`: the Potency entry in test [1], in test [2], in test [3], in test [6] and in test [5] was “inactive” in each case.
For `COc1cc(N)c(Cl)cc1C(=O)NC[C@@H]1CCN2CCC[C@@H]12`, the Potency result in test [1], in test [2], in test [3] and in test [6] was “inactive” throughout.
`CC(C)/C=C1\NC(=O)C(C(C)C)n2c1nc1c(c2=O)C=CC=CO1` (centres undefined): the Potency result in test [1], in test [2], in test [3], in test [6] and in test [5] was “inactive” each time.
Consider `CO[C@H]1C[C@@H]2CC[C@@H](C)[C@@](O)(O2)C(=O)C(=O)N2CCCC[C@H]2C(=O)O[C@H]([C@H](C)C[C@H]2CC[C@@H](OP(C)(C)=O)[C@H](OC)C2)CC(=O)[C@H](C)/C=C(\C)[C@@H](O)[C@@H](OC)C(=O)[C@H](C)C[C@H](C)/C=C/C=C/C=C/1C`, for which the Potency entry in test [1], in test [2], in test [3] and in test [6] was “inactive” in each case.

These data come from PubChem BioAssay (NCATS).
